Data as given in the supplement of paper PMC13380429.

System: Vero E6 infected with SARS-CoV-2
Experiment: inhibition of SARS-CoV-2 cytopathic effect; higher = more antiviral protection, active = above 15
Settings: 48 h

Measured: inhibition of SARS-CoV-2 cytopathic effect

CN(C(=O)c1ccc(F)cc1C(F)(F)F)C1CCN(c2nnc(-c3ccnn3C)c3ccccc23)CC1 [taladegib]
inactive: 1 nM 0.16% | 8.33 nM -6.09% | 100 nM -5.17% | 833.33 nM -5.9% | 10000 nM -5.54%

CC[C@H](CC#N)OC(=O)N[C@@H](C)c1cccc(NC(=O)Nc2ccc(-c3cnco3)c(OC)c2)c1
inactive: 1 nM 0.48% | 8.33 nM 4.56% | 100 nM 0.06% | 833.33 nM 10.2% | 10000 nM 13.2%

Oc1ncnc2[nH]ncc12 [allopurinol]
inactive: 1 nM -15.3% | 8.33 nM -12.3% | 100 nM -11.2% | 833.33 nM -10.9% | 10000 nM -7.04%

NC1=NC(=O)N([C@H]2C[C@H](O)[C@@H](CO)O2)CN1
inactive: 1 nM -1.14% | 8.33 nM -2.12% | 100 nM 0.08% | 833.33 nM 0.71% | 10000 nM -0.27%

CCOc1cc2ncc(C#N)c(Nc3ccc(OCc4cccc(F)c4)c(Cl)c3)c2cc1NC(=O)/C=C/CN(C)C
inactive: 1 nM -1.73% | 8.33 nM -3.51% | 100 nM -7.95% | 833.33 nM -12% | 10000 nM -22%

CN(C)CC[C@@H](c1ccc(Cl)cc1)c1ccccn1 [chlorphenamine]
inactive: 1 nM 0.315% | 8.33 nM 1.98% | 100 nM -0.53% | 833.33 nM 0.17% | 10000 nM -5.02%

CC(C)Cn1cnc2c1c(=O)n(C)c(=O)n2C [isbufylline]
inactive: 1 nM -1.81% | 8.33 nM 0.75% | 100 nM 0.2% | 833.33 nM -0.05% | 10000 nM 1.65%

CC(C)NCC(O)c1ccc([N+](=O)[O-])cc1 (stereo not given) [nifenalol]
inactive: 1 nM -3.06% | 8.33 nM 0.04% | 100 nM -1.08% | 833.33 nM 0.11% | 10000 nM -2.75%

CCCSc1ccc2[nH]c(NC(=O)OC)nc2c1 [albendazole]
inactive: 1 nM 3.38% | 8.33 nM -0.38% | 100 nM -0.24% | 833.33 nM -0.32% | 10000 nM 2.97%

CN1CCCCC1Cn1cc(C(=O)c2cc([N+](=O)[O-])ccc2I)c2ccccc21 (stereo not given)
inactive: 1 nM -0.48% | 8.33 nM 0.44% | 100 nM 0.04% | 833.33 nM -2.69% | 10000 nM 4.92%

CCCOC(=O)c1ccccc1 [propyl-benzoate]
inactive: 1 nM 2.41% | 8.33 nM 0.41% | 100 nM -0.99% | 833.33 nM 0.39% | 10000 nM 2.1%

c1ccc2c(c1)CN1CCCC1=N2 [desoxypeganine]
inactive: 1 nM -4.75% | 8.33 nM -3.18% | 100 nM -1.21% | 833.33 nM -2.32% | 10000 nM -1.54%

CC(C)(Oc1ccc(Cl)cc1)C(=O)O [clofibric-acid]
inactive: 1 nM 0.55% | 8.33 nM 2.02% | 100 nM 0.3% | 833.33 nM 2.45% | 10000 nM 2.22%

Cc1c(C(=O)NN2CCOCC2)nn(-c2ccc(Cl)cc2Cl)c1-c1ccc(I)cc1
inactive: 1 nM 0.53% | 8.33 nM 1.48% | 100 nM 1.24% | 833.33 nM -2.07% | 10000 nM 1.16%

COCCc1ccc(OCC(O)CNC(C)C)cc1 (stereo not given) [metoprolol]
inactive: 1 nM 2% | 8.33 nM 1.22% | 100 nM -0.12% | 833.33 nM -0.66% | 10000 nM 1.25%

CCCCCCCCCCCCCCCCCCN(CCCCCCCCCCCCCCCCCC)CCCN(CCO)CCO [avridine]
inactive: 1 nM -9.9% | 8.33 nM -6.98% | 100 nM -5.76% | 833.33 nM -5.17% | 10000 nM -10.1%

NC1(Cc2ccc(Cl)cc2)CCN(c2ncnc3[nH]ccc23)CC1
inactive: 1 nM -1.05% | 8.33 nM 0.05% | 100 nM -0.65% | 833.33 nM 0.89% | 10000 nM -9.28%

O=C(C[C@H]1CC(c2ccc(F)cc2F)=NO1)N1CCOCC1 (racemic)
inactive: 1 nM -1.54% | 8.33 nM 0.9% | 100 nM 2.24% | 833.33 nM 0.99% | 10000 nM 1.2%

COC(=O)CC[C@@H]1N=C(c2ccccn2)c2cc(Br)ccc2-n2c(C)cnc21 [remimazolam]
inactive: 1 nM 0.83% | 8.33 nM 1.12% | 100 nM 2.32% | 833.33 nM 0.51% | 10000 nM -1.57%
